SMARCA2 act: SMARCA2 (BRM) function activators, primary screen, cell-based, luminescence, high throughput; MG213 cells, MMTV-luciferase reporter, dexamethasone, overnight; 370,000 tested, 1% active; activation, % at 9.1 µM; in the data active means activation above about 7.8%;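 further: 0% = vehicle wells and 100% = reference activator wells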
hgDAF12 agonist: H. glycines DAF-12 receptor agonists, primary screen, cell-based, luminescence, HEK293, GAL4 fusion, UAS-luciferase | 370,000 tested, 1.8% active | HEK293 GAL4-hgDAF12 UAS-luciferase reporter, agonist luminescence; normalized to butyrate control | activation, % at 6.8 µM | Nuclear hormone receptor DAF-12 (Heterodera glycines), GAL4 fusion;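 active means activation above a cutoff set at the mean of all screened compounds plus 3 SD, cut at about 10% in these data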;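 further: 0% = DMSO wells and 100% = sodium butyrate wells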
DAX1 inh-1: DAX1 (NR0B1) inhibitors on StAR promoter, primary screen, cell-based, luminescence, SF-1 (NR5A1), full-length DAX-1. AID 652010, 2013. inhibition, % at 6.8 µM. HEK293T StAR-luciferase reporter, SF-1/DAX-1 repression relief. 370,000 tested, 1.1% active;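 active means inhibition above the mean over all tested compounds plus 3 SD, cut at about 3.6% in these data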;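 further: 0% = DAX-1 cells with DMSO and 100% = cells lacking DAX-1 with DMSO; higher inhibition means more luminescence from relief of DAX-1 repression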
DAX1 inh-2: DAX1 (NR0B1) inhibitors, primary screen, cell-based, HEK293, Gal4-DAX1, luciferase luminescence | 340,000 tested, 0.99% active | inhibition, % at 6.75 µM | Nuclear receptor subfamily 0 group B member 1 (Homo sapiens), P51843 | HEK293 Gal4-DAX1 luciferase reporter;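 active means inhibition above the mean over all tested compounds plus 3 SD, cut at about 4.2% in these data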;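 further: 0% = DAX1-transfected cells with DMSO and 100% = empty-vector control cells with DMSO; inhibition shows as a rise in luminescence from relieved DAX1 repression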
ssDAF12 agonist: S. stercoralis DAF-12 nuclear receptor activators, primary screen, cell-based, luminescence, HEK293, GRIP1 co-expression, lit1-tk-luc; Nuclear hormone receptor DAF-12 (Strongyloides stercoralis); 370,000 tested, 1% active; HEK293 ssDAF-12/GRIP1 lit1-tk-luc reporter; % of 3 µM dafachronic acid response; AID 652126, 2013; activation, % at 6.8 µM;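 active means activation above the mean over all tested compounds plus 3 SD, cut at about 0.9% in these data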;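 further: 0% = DMSO-only wells and 100% = 3 µM delta7-dafachronic acid wells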
hcDAF12 agonist: H. contortus DAF-12 nuclear receptor activators, primary screen, cell-based, luminescence, HEK293, lit1-tk-luc reporter; HEK293 hcDAF-12 lit1-tk-luc reporter; 0% DMSO, 100% Δ7-dafachronic acid; AID 652067, 2013; 370,000 tested, 1.4% active; activation, % at 6.8 µM;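 active means activation above the mean of all tested compounds plus 3 SD, cut at about 5.5% in these data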;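 further: 100% = response to 3 µM Δ7-dafachronic acid high control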
DAX1 inh confirm: DAX1 (NR0B1) inhibitors relieving SF-1 repression, confirmation, cell-based, luminescence, HEK293T, full-length DAX-1, SF-1 activated StAR promoter; shares compounds with DAX1 inh-1; HEK293T StAR-promoter luciferase reporter, SF-1/DAX-1 repression; inhibition, % at 6.8 µM; 2,400 tested, 87% active; AID 652134, 2013;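 active means inhibition above the average of every tested compound plus 3 SD, cut at about 3.8% in these data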;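 further: 0% = DAX-1 cells with DMSO and 100% = no DAX-1 control cells with DMSO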
Target sequence (P51843 whole entry, looked up): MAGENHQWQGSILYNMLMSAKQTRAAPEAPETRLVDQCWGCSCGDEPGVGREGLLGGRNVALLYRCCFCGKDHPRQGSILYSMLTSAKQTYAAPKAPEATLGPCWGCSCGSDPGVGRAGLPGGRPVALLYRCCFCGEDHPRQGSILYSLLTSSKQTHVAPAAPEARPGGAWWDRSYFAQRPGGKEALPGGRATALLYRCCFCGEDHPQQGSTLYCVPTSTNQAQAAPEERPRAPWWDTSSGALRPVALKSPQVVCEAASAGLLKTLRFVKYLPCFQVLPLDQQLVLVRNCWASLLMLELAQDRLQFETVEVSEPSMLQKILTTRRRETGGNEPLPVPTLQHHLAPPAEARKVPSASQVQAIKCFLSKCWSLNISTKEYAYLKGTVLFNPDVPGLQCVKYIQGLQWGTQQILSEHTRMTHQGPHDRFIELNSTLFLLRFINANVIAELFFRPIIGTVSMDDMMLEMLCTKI
SF1 AF2mut Luc: StAR reporter signal changes without DAX1, counter-screen for DAX1 inhibitor project, cell-based, luminescence, AF-2 mutant SF-1, transactivation | shares compounds with DAX1 inh-1 | HEK293 StAR-luciferase, SF-1 AF2 mutant | inhibition, % at 6.8 µM | 2,400 tested, 78% active;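 active means inhibition above the mean of all tested compounds plus 3 SD, cut at about 3% in these data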;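 further: 0% = DAX-1 transfected cells with DMSO and 100% = cells without DAX-1 with DMSO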
An asterisk follows results filed as active; / = no result shown. An excerpt weighted towards active compounds, which were near 4.8% of everything screened.

SMILES | SMARCA2 act | hgDAF12 agonist | DAX1 inh-1 | DAX1 inh-2 | ssDAF12 agonist | hcDAF12 agonist | DAX1 inh confirm | SF1 AF2mut Luc
COc1ccc(N(CC(=O)NCCSc2ccccn2)S(C)(=O)=O)cc1 | -4 | 1 | 0 | 0 | -2 | -1 | / | /
COc1cc2ccccc2cc1C(=O)Nc1ccc(C)cn1 | 4 | 11* | 5.5* | 1 | 0 | 5.7* | 13* | 6.8*
COc1cc(OC)cc(C(=O)NCCn2ccc3ccccc32)c1 | -2 | 0 | 1 | 0 | 0 | -3 | / | /
CCc1cccc(NC(=O)CCc2nc(-c3cccs3)no2)c1 | -3 | 0 | -1 | 0 | -2 | -1 | / | /
COc1ccc(-n2nnnc2SCC(=O)N2CCN(C(=O)c3ccco3)CC2)cc1OC | 2 | -1 | 0 | 0 | -1 | -1 | / | /
c1cncc(-c2nc(-c3ccco3)cs2)c1 | 2 | 3 | 0 | 0 | 0 | -1 | / | /
COc1ccc(NC(=O)COC(=O)c2cc(C)oc2C)c([N+](=O)[O-])c1 | 1 | -1 | 4.6* | 0 | -1 | -1 | -2 | -2
COc1ccc(-c2cc(=O)c3c(C)cc(O)cc3o2)cc1 | 2 | 12* | 5.6* | 2 | 1.8* | 6.5* | 13* | 4.6*
CCOC(=O)[C@]12CCCCC/C=C\1N(Cc1ccc(OC)cc1)C(=O)[C@H]2CC(=O)NCCCOC | 2 | -2 | 5.2* | / | -2 | -2 | 3 | 0
COc1ccc(NC(=O)c2noc3c2CCC3)cc1 | 2 | 13* | 4.9* | 1 | 0 | 5 | 13* | 6.0*
S=C(NCCc1ccccc1)Nc1ncccn1 | 2 | 8 | 5.5* | 1 | 0 | 3 | 3.9* | 3
CCN(CC)CCCn1c2c(c(SCC(=O)N3CCCc4ccccc43)nc1=O)CCC2 | -2 | 1 | 8.0* | 0 | -1 | 0 | 2 | 0
COc1ccc(C(=O)NCc2nnc(SCC(=O)Nc3ccccc3OC)n2C)cc1 | 5 | 0 | 0 | 1 | -1 | -1 | / | /
O=C(Nc1ccc(F)cc1Cl)c1ccc2c(=O)n3c(nc2c1)CCC3 | 6 | 10* | 8.8* | 2 | 0 | 6.5* | 8.6* | 5.7*
Cc1ccc(C)c(S(=O)(=O)N2CCCC2CNC(=O)C(=O)NC2CCCCCC2)c1 (centres undefined) | -2 | -2 | 2 | 1 | -2 | -2 | / | /
CCn1c2ccccc2c2cc(NC(=O)c3cc(OC)cc(OC)c3)ccc21 | -1 | 4 | -1 | -3 | -1 | 3 | / | /
COC(=O)c1cc2c(c3c4ccccc4n(S(=O)(=O)c4ccccc4)c13)C(=O)N(Cc1ccc(N(C)C)cc1)C2 | 2 | 1 | -1 | / | -1 | 1 | / | /
O=C(NCCc1ccc(F)cc1)c1ccc2c(=O)n3c(nc2c1)CCC3 | 1 | 7 | 6.3* | 1 | 1 | 4 | 2 | 3.4*
Cc1nc(NC(=O)CSC2=NCCS2)sc1C(=O)N(C)C | 1 | 3 | 12* | 0 | -1 | 2 | 11* | 4.5*
Cc1cccc(N(C)S(=O)(=O)c2ccc(-c3cnc(C4CC4)o3)cc2)c1 | -3 | -5 | 7.6* | 1 | 0 | -3 | 15* | -5
CCCCn1c(N)c(N(C)C(=O)c2ccc(Br)o2)c(=O)[nH]c1=O | 2 | 1 | 4.6* | 0 | -1 | 1 | 0 | 2
O=C1/C(=C/c2cccs2)CCC/C1=C\c1cccs1 | 5 | 12* | 6.8* | 4 | 0 | 6.2* | 13* | 11*
CC(C)c1ccc(/C=C2\SC(=O)N(CC(=O)NCCCn3ccnc3)C2=O)cc1 | 2 | 11* | 6.8* | 1 | 0 | 3 | 6.2* | 6.5*
COc1ccc(N(C(=O)c2ccco2)C(C(=O)NC2CCCCC2)c2cccs2)cc1OC (centres undefined) | -4 | -4 | -1 | 0 | -1 | -3 | / | /
Nc1ccc(-c2nc3ccccc3[nH]2)cc1 | 1 | 11* | 5.2* | 3 | -1 | 3 | 9.9* | 6.8*
SMILES | SMARCA2 act | hgDAF12 agonist | DAX1 inh-1 | DAX1 inh-2 | ssDAF12 agonist | hcDAF12 agonist | DAX1 inh confirm | SF1 AF2mut Luc
O=C(O)c1cccc(N/N=C/c2cn(-c3ccccc3)nc2-c2cccs2)c1 | 3 | 4 | 6.4* | 2 | -1 | 0 | 18* | 9.2*
CN(C)c1cccc(C(=O)N/N=C/c2ccccc2F)c1 | -2 | 12* | 8.5* | -2 | 0 | 4 | 8.7* | 1
CCOC(=O)CSC1=C(C#N)C(c2ccc(C)o2)CC(=O)N1 (centres undefined) | -2 | -5 | 5.6* | 0 | 0 | 1 | 17* | -6
Cc1cc2c(cc1S(=O)(=O)NCc1ccccc1)n(C)c(=O)c(=O)n2C | 1 | -3 | 0 | 1 | -1 | 0 | / | /
C=CCn1c(=O)c(C(=O)Nc2ccccc2C)c(O)c2ccccc21 | 2 | 4 | 1 | 0 | 1 | 5 | / | /
CC(=O)NC(CC(=O)N1CCN(C(C)=O)CC1)c1ccccc1 (centres undefined) | -2 | 1 | 5.3* | 0 | -1 | 0 | 3 | 0
O=C(NN=Cc1ccccc1Cl)c1ccccc1 | 4 | 12* | 5.2* | 4 | 0 | 2 | 14* | 6.9*
Cc1ccccc1CCNC(=O)C1CCCN(c2cnccn2)C1 (centres undefined) | 1 | -1 | 0 | 0 | -1 | 0 | / | /

Source: PubChem BioAssay
